Compound activity: PubChem BioAssay, National Center for Advancing Translational Sciences (NCATS)
CtBP-E1A inh: qHTS Assay for Inhibitors of the CtBP/E1A Interaction | AlphaScreen GST-E1A/His-CtBP binding, 1536-well; hits give low values | AID 651724, 2012 | activity change, % (concentration not given with the values) | actives 0.49% (n = 340,000); note: % is set by controls: 0 for no effect and ±100 for the full control effect
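GST-E1A and His-tagged CtBP (125 nM each as 5X stock) were preincubated with pin-transferred compound for 2 h at 37 °C in the dark, then glutathione donor and nickel acceptor beads were added for 1 h before AlphaScreen reading.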
Six1-Eya2 blk: qHTS Assay for Inhibitors of the Six1/Eya2 Interaction; activity change, % (test concentration not listed); AlphaScreen GST-Six1/His-Eya2 binding, biochemical; hits give low values; Homeobox protein SIX1 (Homo sapiens) + Protein phosphatase EYA2 (Homo sapiens), …; actives 0.56% (n = 360,000); AID 651725, 2012; note: % is set by controls: 0 for no effect and ±100 for the full control effect
Target sequence (O00167 whole entry, looked up): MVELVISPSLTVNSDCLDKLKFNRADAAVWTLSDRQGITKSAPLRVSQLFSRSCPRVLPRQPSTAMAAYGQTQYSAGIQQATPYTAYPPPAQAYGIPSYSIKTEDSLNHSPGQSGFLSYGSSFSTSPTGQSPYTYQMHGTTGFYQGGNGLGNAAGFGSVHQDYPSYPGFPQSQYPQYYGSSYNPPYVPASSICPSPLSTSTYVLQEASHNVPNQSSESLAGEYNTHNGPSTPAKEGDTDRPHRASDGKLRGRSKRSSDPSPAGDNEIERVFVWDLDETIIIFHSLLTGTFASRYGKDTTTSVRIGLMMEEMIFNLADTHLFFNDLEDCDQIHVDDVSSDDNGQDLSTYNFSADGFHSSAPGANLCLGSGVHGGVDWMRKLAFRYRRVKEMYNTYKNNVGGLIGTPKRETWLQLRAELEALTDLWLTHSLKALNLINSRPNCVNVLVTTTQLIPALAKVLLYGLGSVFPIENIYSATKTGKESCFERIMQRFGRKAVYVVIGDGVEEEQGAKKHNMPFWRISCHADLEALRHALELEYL
Target sequence (Q15475 whole entry, looked up): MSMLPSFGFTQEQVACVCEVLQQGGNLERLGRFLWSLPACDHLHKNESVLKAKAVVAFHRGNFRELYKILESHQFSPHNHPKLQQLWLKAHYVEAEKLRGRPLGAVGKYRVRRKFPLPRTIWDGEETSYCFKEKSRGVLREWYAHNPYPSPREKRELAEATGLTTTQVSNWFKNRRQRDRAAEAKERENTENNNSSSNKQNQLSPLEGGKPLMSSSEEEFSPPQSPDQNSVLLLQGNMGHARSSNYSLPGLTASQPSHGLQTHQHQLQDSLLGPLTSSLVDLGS
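AlphaScreen luminescence read after one hour at 37 °C in darkness. Pin-transferred compounds met GST-Six1 and His-Eya2 protein (5X stock 250 nM/500 nM) plus glutathione donor and Ni-chelate acceptor beads (5X, 50 ug/mL).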
TSHR antag: Antagonists of the Thyroid Stimulating Hormone Receptor: HTS campaign. Thyrotropin receptor (Homo sapiens), P16473. AID 504810, 2011. activity change, negative = inhibition, % at 11.5 µM. actives 0.2% (n = 330,000). TSHR-expressing cells, TSH-stimulated cAMP HTRF, 2 h; hits give low values;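 active = activity change below a set negative limit, meaning inhibition stronger than a set level, cut at about -70% in these data; inconclusive = activity change between two set negative limits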; note: % is set by controls: 0 for no effect and ±100 for the full control effect
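TSHR-expressing cells, 200/well, pre-treated with compound, then stimulated with EC80 TSH (4nM final) for 2 hours at 37 deg C. cAMP measured by competitive HTRF: anti-cAMP cryptate antibody in lysis buffer plus cAMP-d2, read after 30 minutes at room temperature.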
BCR signal inh: qHTS Assay to Find Inhibitors of Chronic Active B-Cell Receptor Signaling; ABC-DLBCL IkBa-CBG/CBR reporter, luminescence ratio, 4 h; Potency, µM (series often up to 46.1 µM), for inactives: at the top dose activity change, negative = inhibition, hits mostly inhibitors; actives 0.05% (n = 340,000); active = well fitted inhibition curve with a large enough effect in the signal ratio, with a control signal flat, not every such curve was filed as active; inconclusive = small, poorly fitted or top-dose-only effect, or effect the other way, or a change in a side signal; the % refers to the signal ratio;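 note: potency is the fitted concentration of half-maximal effect; plate controls were basal doxycycline-induced cells for no effect and cells given 10 µM MG132 for full effect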
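Compounds up to 46 uM were incubated four hours with TMD8 cells whose green CBG68 luciferase is fused to IkappaBalpha; red CBR luminescence normalised the signal, and concentration-effect curves were fitted to fusion, red and ratio data.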
ASM inhibitor: Inhibitors of Secretory Acid Sphingomyelinase (S-ASM): qHTS | placental ASM, HMU-PC fluorogenic substrate, 60 min | actives 0.006% (n = 340,000) | Potency, µM (series often up to 57.5 µM), inactives show at the highest dose activity change, negative = inhibition, usual class: inhibitors; active = well fitted inhibition curve with a large enough effect; inconclusive = small, poorly fitted or top-dose-only effect; inactive = no such curve, though single readings can be large or run the other way; note: potency is the fitted concentration of half-maximal effect
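Human placenta-derived ASM preincubated with compound 10 min at room temperature, then reacted with 9 uM (final) fluorogenic HMU-PC substrate for 60 min at 37 C. Stop solution raises pH to 10; fluorescence read at Ex 386/Em 447 nm.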
The depositor's hits bear a star; i = inactive; ? = inconclusive; . = no result shown. Hits are enriched below; roughly 0.85% of the tested compounds scored in any of these assays. Cut-off read from the data, not from the text of the source, unless noted: active = activity change below about -65%; inconclusive = mostly about -30% to -63%; inactive = weaker than that.

SMILES	CtBP-E1A inh	Six1-Eya2 blk	TSHR antag	BCR signal inh	ASM inhibitor
COc1ccc(OC)c(-c2cc(C(=O)Nc3cc(C)n(Cc4ccc(Cl)cc4)n3)no2)c1	24	8	-2	0%	-15%
O=C(Oc1c(CN2CCOCC2)cc(Cl)c2cccnc12)c1ccc(F)cc1	-92*	-91*	-12	?	-1%
COc1cc2[nH]c(=S)nc(NCCc3ccc(C)cc3)c2cc1OC	-87*	?	-1	-4%	-26%
COc1ccc(CC(N)c2csc(Nc3cnccn3)n2)cc1 (stereo not drawn)	-75*	?	.	.	.
COc1cccc(CNC(=O)c2ccc(CNS(=O)(=O)c3ccc(C)cc3)cc2)c1	.	.	.	-1%	.
O=C(NCc1ccccc1Cl)c1ccc2c(c1)ncn2-c1cccc(F)c1	.	.	.	7%	.
O=C(Cc1ccccc1)c1ccccn1	-5	-78*	.	.	2%
NC(c1csc(Nc2ncccn2)n1)C1CCCCC1 (stereo not drawn)	-67*	?	.	.	.
Cc1cc(O)ccc1Nc1nc(-c2sc(N)nc2C)cs1	-67*	?	20	?	-3%
O=C(NCc1ccccn1)C(=O)N/N=C/c1ccccc1O	?	-73*	2	-12%	47%
CCCCC[C@H](O)/C=C/[C@H]1C=CC(=O)[C@@H]1C/C=C\CCCC(=O)O	.	.	3	?	.
CCOc1cc(/C=N/Nc2nn3cnnc3c3ccccc23)ccc1O	-67*	-88*	-1	?	0%
COc1ccc(S(=O)(=O)Nc2ccc(C)cc2)cc1N(C)S(=O)(=O)c1ccc(Cl)cc1	1	-3	-91*	7%	-5%
COc1ccc(C(=O)Nc2cccc(NC(=O)c3cccs3)c2)cc1OC	-8	-5	-130*	?	-12%
CCN(CC)C(=O)c1sc2c(c1C)c(=O)n(CCc1ccccc1)c(=O)n2Cc1ccc(F)cc1Cl	.	.	.	-6%	.
Cc1cccc(/C=C/C(=O)c2cc(Br)ccc(=O)c2O)c1	0	-16	-88*	?	2%
COc1ccccc1N(CC(=O)N/N=C/c1c(O)ccc2ccccc12)S(C)(=O)=O	?	-71*	-6	?	34%
Cc1ccc(Cn2c(=N)c(C(=O)NCc3ccco3)cc3c(=O)n4ccccc4nc32)cc1	-4	-17	-11	?	371%
Cc1cc(NS(=O)(=O)c2ccc(Nc3nc(-c4sc(N)nc4C)cs3)cc2)no1	-90*	-91*	-2	1%	?
CC1=C(C(=O)NCc2ccc(C)cc2)C2(CCCCC2)OC1=O	.	.	.	0%	.
O=[N+]([O-])c1cc(Cl)cc(/C=N/NC(=S)Nc2ccc(S(=O)(=O)N3CCOCC3)cc2)c1O	-98*	-91*	-23	?	-25%
Cc1c(-c2ccccc2)n(-c2ccc(Cl)cc2)c2nc3c(c(=O)n(C)c(=O)n3C)n12	.	.	.	-7%	.
O=[N+]([O-])c1ccc(Cl)c(/C=N/n2c(COc3ccccc3)n[nH]c2=S)c1	24	9	-10	-11%	-9%
CC(Oc1cccc2cccnc12)C(=O)N/N=C/c1ccccc1 (stereo not drawn)	-17	-5	-9	-21%	1%
C[N+](C)(C)CC(=O)N1CCN(c2ccc3ccccc3n2)CC1	6	7	3	?	51%
SMILES	CtBP-E1A inh	Six1-Eya2 blk	TSHR antag	BCR signal inh	ASM inhibitor
CCCCC(=O)NC(c1ccc(Cl)cc1)c1ccc2cccnc2c1O (stereo not drawn)	?	?	.	.	5%
Cc1cc(O)c(CN(C)C)c2c1C(=O)/C(=C/c1ccco1)O2	9	-11	-7	1%	7%
Cc1ccc(CCNC(=O)CCSCc2ccccc2Cl)cc1	.	.	.	-1%	.
COc1cc(C(=O)NCc2ccc3c(c2)CCN3C(=O)c2ccncc2)cc(OC)c1OC	.	.	.	-10%	.
COc1ccc(NC(=S)N(C(C)C)C2CCN(C(C)C)CC2)cc1Cl	.	.	-81*	2%	.
COc1ccc(NC(=O)C2CCN(S(=O)(=O)c3cccc(-c4noc(C)n4)c3)CC2)cc1OC	.	.	.	-30%	.
COc1ccc(C(=O)COC(=O)CN2CC(=O)Oc3ccccc32)cc1Br	-93*	-93*	1	?	-2%
CC(=O)Nc1ccc(NC(=O)CSc2nnc(-c3ccco3)o2)cc1	3	-1	-2	-1%	-3%
Cc1nc2ccccc2n1CCc1nc2c3ccccc3nc(SCc3ccccc3F)n2n1	.	.	.	-13%	.
NC(=O)c1cc(N2C(=O)C=CC2=O)ccc1Cl	4	-9	1	?	4%
O=C(O)c1ccc(NC2=C(Cl)C(=O)c3ccccc3C2=O)cc1	-21	4	-87*	?	-2%
Cc1ccccc1S(=O)(=O)NNC(=O)C(=O)NNc1ccccn1	-71*	-82*	11	?	0%
C/C(=N\NC(=O)c1cc(O)cc(O)c1)c1ccc(NC(=O)Cc2ccccc2)cc1	-89*	-89*	-3	?	-5%
Cn1cc(Br)c(C(=O)Nc2sc3c(c2C(N)=O)CCC3)n1	-79*	-71*	4	?	11%
O=C(O)c1cc(O)c2c(c1)[C@@H]([C@H]1c3cc(C(=O)O)cc(O)c3C(=O)c3c(O[C@@H]4O[C@H](CO)[C@@H](O)[C@H](O)[C@H]4O)cccc31)c1cccc(O[C@@H]3O[C@H](CO)[C@@H](O)[C@H](O)[C@H]3O)c1C2=O	9	?	-79*	?	-28%
O=C(/C=C/c1ccccc1)OCC(=O)c1c[nH]c2ccccc12	-19	-7	-3	?	-14%
COc1ccccc1NC(=O)CSc1ccc2nnc(-c3ccccn3)n2n1	0	-6	-2	8%	4%
C=CCNC(=S)N/N=C/c1cn(C)c2ccccc12	-8	-21	18	18µM*	-11%
COCc1cc(C)nc2c1C(=O)NC(c1ccc(F)cc1)N2Cc1ccccc1 (stereo not drawn)	.	.	.	23%	.
CCNC(=O)C(=O)N/N=C/c1cc([N+](=O)[O-])ccc1O	-94*	-92*	-10	5%	-6%
N#Cc1nc(COc2ccccc2F)oc1NCCCn1ccnc1	-75*	?	4	-12%	-1%
CCOc1ccccc1NC(=O)CN(c1ccc(OC)cc1)S(=O)(=O)c1c(C)[nH]c(=O)[nH]c1=O	-84*	-84*	8	2%	6%
Oc1ccc(CN2CCCCC2)c2cccnc12	-90*	-91*	-3	?	2%
COc1cc(-c2ccno2)ccc1S(=O)(=O)N1CCN(c2ccc(F)cc2)CC1	.	.	.	-1%	.
COc1cc2c(cc1OC)-c1cc(NC3CCCCCCC3)nc(=O)n1CC2	-85*	-80*	16	?	33%
COc1cc2c(cc1OC)C(SC)=NC(C)(C)C2	-2	3	-6	16µM*	-1%
COc1ccc(N=Nc2cc(C)ccc2O)cc1	?	?	-9	?	-8%
Cc1c(C(=O)Nc2cccc(C(F)(F)F)c2)oc2ccc(S(=O)(=O)N3CCOCC3)cc12	1	3	-4	-9%	22µM*
